Out of some 1,600 compounds screened, fewer than 10 were called active. About 48% were inconclusive and are not listed.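 The calls were made as follows: active = Normal-ribosome green reporter loss at least double humanized-ribosome red reporter loss, with overall culture growth inhibition under a set limit; inconclusive = no clear call, values can overlap the other calls; inactive = the rest.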 A selection follows. Entries with a potency or affinity are not part of this list.
assay: E. coli growth inhibition, wild-type GFP versus H38 humanized RFP strain – H38 mutant RFP vs wild-type GFP, cherry-pick, dose response (AID 977630); settings: mixed culture, 24 h; series mostly up to 50 µM; activity change, negative = inhibition: at the top concentration

Activity change, negative = inhibition, inactive:
CN(C)S(=O)(=O)c1cccc(NC(=O)c2ccc3c(c2)S(=O)(=O)N=C2CCCCCN23)c1 -18.5, CC1Cc2cc(-c3csc(NC(=O)Cc4ccccc4)n3)ccc2N1S(C)(=O)=O (stereo not drawn) 1.07, CCN=C1NN=C(c2ccc(C)cc2)CS1 3.76, COc1cc(CCN(C(=O)c2cc3ccccc3[nH]2)C(c2ccccn2)c2nc3ccccc3[nH]2)cc(OC)c1 (stereo not drawn) -14, NS(=O)(=O)c1ccc(CCNC(=O)CCCCCNc2nc(=S)[nH]c3ccccc23)cc1 -12, CC(C)(C)S(=O)(=O)Cc1nc(-c2ccc(Cl)c(Cl)c2)cs1 -9.14, Fc1ccc(-c2nc3ccc(Cl)cn3c2Cc2cccc(Cl)c2)cc1 -14.6, Cc1cc(C(N)=O)nn1-c1c(Cl)cc(Cl)cc1Cl -5.75, Cc1ccc(NC(=O)COC(=O)CCNS(=O)(=O)c2c(Cl)cccc2Cl)cc1 1.03, CSc1nnnn1-c1ccc(Cl)cc1 -7.03, Cc1noc(C)c1S(=O)(=O)N(Cc1ccccc1)C(C)C -6.23, Cc1cccc(-n2cnc3cc([N+](=O)[O-])ccc32)c1 -3.92, Cc1ccc(S(=O)(=O)N2CCCCC2C(=O)N2CCN(c3ccccc3F)CC2)cc1 (stereo not drawn) -9.62, COC(=O)c1cc(C(=O)c2c(C)cc3ccccn23)cc([N+](=O)[O-])c1 -18.9, [O-][n+]1ccccc1/C=C/c1ccccc1 -10.1, Fc1ccccc1C1CCN(Cc2nc(COc3ccccc3)no2)C1 (stereo not drawn) 2, CC(=O)c1ccc(OCC(=O)Nc2ccc3c(c2)CCC3)cc1 -2.25, Cc1ccc(Cc2c(-c3cccc(Br)c3)nc3ccc(C)cn23)cc1 -2.64, COc1ccc(S(=O)(=O)N2CCOc3ccccc32)cc1 -7.99, COc1ccc(-c2csc(NC(=O)c3ccccc3S(C)(=O)=O)n2)cc1 -8.44, O=C(OCC(=O)N1CCOCC1)c1cccc(S(=O)(=O)N2CCCc3ccccc32)c1 -7.89, O=C(CCC(=O)N1CCN(c2ccc(F)cc2)CC1)c1ccc(F)cc1 -7.74, COc1ccc(C(=O)Nc2cccc3ccccc23)cc1 -9.35, Cc1cc(-c2ccc(C)c(S(=O)(=O)NCC3CCN(Cc4ccccc4F)CC3)c2)on1 -4.91, O=S(=O)(c1cnc(Cl)c(Cl)c1)N1CCc2ccccc21 -6.18, O=C(COC(=O)c1ccccc1O)NCCC1=CCCCC1 -14.3, C=CCN(c1ccccc1)S(=O)(=O)c1ccc(Cl)c(C(=O)OCC(=O)NCCCN2CCCC2=O)c1 -3.83, CCN(C(=O)COC(=O)CCc1ccccc1)c1ccccc1 -2.42

— PubChem BioAssay AID977630 (Broad Institute, 2014)
